Data from the supplement of paper PMC10849652.
Targets with a hit are over-represented here; the source holds about 7,900 in all. About 0.6% of all pairs of compound and target were hits. Values without a mark were called inactive.

compound: CNC(=O)C1=CC=CC=C1NC2=NC(=NC=C2Cl)NC3=C(C=C(C=C3)N4CCOCC4)OC; test: log2 fold change, soluble protein after heating vs DMSO (PISA); higher = thermal stabilisation; K562 cells, 10 uM, 30 min; active = over 0.2 and 3.5 SD of the protein, either way, in both replicates (recomputed)
Summary of the method: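 Soluble protein was quantified by TMTpro 16plex LC-MS/MS after channel sums were equalised. It was obtained as the supernatant after 21,000xg for 90 min from pooled aliquots of K562 cells (2×10^6 cells/mL, 10 μM compound, 30 min) heated for 3 min across 48°C-58°C and extracted in PBS with 0.5% NP-40 at 4°C. Thermal stability values are relative to control samples and come from duplicates. They are given as log2 fold changes.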

UniProt Q9UBR2, sequence (Q9UBR2 whole entry, looked up): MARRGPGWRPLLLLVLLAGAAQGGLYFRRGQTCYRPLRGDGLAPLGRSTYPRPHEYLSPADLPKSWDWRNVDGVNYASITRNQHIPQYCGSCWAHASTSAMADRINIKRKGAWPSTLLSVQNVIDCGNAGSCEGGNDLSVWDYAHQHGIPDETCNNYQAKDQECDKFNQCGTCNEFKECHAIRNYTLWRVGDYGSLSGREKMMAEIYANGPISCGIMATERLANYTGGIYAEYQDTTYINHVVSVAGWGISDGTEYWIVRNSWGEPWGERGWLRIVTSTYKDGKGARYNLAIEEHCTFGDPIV
UniProt Q9NQZ7, sequence (Q9NQZ7 whole entry, looked up): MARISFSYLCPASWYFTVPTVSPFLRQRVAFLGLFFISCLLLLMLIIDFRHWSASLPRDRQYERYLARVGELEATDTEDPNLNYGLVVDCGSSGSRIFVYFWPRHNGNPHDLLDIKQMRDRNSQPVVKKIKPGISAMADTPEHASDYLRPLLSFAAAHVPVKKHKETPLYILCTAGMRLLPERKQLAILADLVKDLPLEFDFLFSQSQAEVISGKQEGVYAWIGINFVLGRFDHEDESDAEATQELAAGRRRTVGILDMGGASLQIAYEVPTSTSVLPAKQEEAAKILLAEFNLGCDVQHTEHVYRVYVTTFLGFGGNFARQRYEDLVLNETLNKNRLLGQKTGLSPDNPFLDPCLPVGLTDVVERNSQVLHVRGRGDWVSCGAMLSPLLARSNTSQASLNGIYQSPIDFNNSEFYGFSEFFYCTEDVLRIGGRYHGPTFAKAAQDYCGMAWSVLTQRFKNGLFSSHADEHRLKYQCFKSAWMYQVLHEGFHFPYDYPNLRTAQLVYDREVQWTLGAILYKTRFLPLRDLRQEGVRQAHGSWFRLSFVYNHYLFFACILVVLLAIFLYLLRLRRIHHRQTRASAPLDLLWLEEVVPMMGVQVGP
UniProt Q01780, sequence (Q01780 whole entry, looked up): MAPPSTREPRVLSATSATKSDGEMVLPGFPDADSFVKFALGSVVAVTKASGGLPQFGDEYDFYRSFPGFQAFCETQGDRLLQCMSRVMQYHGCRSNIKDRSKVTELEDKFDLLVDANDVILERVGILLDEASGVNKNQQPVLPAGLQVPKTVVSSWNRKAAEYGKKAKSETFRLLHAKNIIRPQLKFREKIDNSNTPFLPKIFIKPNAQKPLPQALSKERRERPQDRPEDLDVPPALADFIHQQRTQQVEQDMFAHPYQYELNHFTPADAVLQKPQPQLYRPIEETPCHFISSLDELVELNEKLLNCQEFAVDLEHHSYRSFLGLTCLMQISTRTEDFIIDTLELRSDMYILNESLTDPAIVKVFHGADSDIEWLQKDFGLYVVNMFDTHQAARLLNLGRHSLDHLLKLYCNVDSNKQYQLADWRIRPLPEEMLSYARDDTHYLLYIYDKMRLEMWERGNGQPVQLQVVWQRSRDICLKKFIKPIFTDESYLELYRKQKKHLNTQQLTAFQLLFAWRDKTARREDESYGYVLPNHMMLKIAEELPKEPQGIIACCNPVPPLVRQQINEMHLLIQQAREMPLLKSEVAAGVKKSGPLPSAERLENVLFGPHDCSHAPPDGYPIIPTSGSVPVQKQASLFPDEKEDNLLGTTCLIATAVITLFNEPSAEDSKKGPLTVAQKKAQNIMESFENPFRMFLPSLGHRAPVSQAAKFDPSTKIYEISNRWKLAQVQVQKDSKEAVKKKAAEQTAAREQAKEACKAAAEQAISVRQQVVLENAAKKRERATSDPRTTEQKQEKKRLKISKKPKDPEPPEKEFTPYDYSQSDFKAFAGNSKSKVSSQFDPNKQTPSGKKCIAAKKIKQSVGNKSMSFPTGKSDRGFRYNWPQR
UniProt Q16531, sequence (Q16531 whole entry, looked up): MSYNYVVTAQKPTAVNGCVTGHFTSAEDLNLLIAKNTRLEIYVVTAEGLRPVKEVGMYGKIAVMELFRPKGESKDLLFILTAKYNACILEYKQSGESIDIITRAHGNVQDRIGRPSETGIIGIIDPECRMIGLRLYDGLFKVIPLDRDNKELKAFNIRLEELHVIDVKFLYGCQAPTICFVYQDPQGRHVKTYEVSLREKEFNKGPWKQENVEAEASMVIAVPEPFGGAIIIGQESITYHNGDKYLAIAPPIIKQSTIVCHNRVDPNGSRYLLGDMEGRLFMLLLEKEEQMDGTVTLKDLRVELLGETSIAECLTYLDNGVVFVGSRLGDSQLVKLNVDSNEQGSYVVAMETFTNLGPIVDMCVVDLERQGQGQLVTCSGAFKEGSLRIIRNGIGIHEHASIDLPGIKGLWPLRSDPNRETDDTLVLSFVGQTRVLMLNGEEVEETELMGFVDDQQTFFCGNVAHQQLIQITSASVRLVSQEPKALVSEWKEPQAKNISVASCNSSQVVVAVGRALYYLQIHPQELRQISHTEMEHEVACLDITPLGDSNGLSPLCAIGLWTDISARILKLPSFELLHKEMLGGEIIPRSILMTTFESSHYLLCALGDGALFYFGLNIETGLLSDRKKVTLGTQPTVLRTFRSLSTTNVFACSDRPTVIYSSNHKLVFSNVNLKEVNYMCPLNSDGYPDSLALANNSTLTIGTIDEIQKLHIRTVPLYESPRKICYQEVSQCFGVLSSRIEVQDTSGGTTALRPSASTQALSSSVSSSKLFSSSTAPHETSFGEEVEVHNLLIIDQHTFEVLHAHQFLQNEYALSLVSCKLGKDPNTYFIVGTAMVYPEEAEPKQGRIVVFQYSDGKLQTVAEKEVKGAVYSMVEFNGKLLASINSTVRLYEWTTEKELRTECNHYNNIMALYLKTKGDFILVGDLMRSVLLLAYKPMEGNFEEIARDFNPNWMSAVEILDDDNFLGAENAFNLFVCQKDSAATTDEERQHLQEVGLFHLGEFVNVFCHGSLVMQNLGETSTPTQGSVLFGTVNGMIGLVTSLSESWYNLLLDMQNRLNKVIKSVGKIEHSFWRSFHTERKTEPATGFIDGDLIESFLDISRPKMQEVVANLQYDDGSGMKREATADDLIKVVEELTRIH
UniProt P35222, sequence (P35222 whole entry, looked up): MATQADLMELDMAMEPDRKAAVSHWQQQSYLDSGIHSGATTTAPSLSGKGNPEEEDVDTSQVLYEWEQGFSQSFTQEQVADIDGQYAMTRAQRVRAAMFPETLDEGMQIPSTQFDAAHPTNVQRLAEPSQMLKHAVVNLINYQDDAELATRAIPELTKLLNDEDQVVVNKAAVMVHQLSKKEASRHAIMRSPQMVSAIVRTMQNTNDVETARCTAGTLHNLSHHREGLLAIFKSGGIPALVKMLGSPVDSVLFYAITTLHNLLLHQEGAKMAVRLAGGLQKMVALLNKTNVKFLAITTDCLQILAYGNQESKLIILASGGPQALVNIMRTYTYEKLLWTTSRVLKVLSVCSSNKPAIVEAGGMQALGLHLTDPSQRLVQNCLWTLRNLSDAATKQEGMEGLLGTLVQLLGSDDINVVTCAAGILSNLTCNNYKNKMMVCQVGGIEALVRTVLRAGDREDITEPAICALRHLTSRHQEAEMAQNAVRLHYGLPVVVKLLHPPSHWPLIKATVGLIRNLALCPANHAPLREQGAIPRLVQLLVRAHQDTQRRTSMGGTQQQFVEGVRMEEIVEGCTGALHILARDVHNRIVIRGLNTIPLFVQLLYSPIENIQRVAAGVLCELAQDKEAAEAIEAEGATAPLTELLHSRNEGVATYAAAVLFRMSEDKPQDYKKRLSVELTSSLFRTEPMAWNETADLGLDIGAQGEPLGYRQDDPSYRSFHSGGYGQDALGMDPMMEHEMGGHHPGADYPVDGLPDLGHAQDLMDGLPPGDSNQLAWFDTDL
UniProt P32519, sequence (P32519 whole entry, looked up): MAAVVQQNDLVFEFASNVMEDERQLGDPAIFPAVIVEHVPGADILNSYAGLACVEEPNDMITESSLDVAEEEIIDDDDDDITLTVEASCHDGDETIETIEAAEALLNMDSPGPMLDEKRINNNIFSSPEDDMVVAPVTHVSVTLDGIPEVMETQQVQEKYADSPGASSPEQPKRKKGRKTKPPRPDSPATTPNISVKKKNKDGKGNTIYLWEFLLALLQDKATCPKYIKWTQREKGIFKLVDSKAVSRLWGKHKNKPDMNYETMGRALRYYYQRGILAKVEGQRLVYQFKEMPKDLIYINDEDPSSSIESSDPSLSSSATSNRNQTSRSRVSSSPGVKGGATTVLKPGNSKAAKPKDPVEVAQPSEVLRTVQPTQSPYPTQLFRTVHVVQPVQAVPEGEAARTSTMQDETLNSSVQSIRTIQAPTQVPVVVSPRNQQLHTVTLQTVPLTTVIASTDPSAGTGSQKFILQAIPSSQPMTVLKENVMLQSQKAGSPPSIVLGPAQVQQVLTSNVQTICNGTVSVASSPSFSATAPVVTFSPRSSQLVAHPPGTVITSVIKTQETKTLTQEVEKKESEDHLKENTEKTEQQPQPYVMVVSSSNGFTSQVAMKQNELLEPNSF
UniProt Q8TCE6, sequence (Q8TCE6 whole entry, looked up): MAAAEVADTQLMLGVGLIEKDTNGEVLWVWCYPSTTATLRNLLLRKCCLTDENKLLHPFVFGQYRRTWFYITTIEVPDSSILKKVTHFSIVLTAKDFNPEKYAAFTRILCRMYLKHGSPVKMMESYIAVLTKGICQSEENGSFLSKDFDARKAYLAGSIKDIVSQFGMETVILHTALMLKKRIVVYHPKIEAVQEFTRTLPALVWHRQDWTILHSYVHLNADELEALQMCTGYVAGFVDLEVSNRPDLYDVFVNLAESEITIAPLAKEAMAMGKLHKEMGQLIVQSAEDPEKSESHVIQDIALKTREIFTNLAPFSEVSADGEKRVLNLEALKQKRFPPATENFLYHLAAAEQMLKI
UniProt Q9NSI2, sequence (Q9NSI2 whole entry, looked up): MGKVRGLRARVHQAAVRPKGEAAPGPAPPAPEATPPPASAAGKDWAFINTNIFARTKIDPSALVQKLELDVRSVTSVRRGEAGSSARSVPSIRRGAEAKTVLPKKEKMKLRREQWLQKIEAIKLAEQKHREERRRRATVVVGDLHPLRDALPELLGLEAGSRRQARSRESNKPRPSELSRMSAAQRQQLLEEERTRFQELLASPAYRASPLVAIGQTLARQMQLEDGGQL

**Q.** How did the log2 fold change turn out when FAM207A (UniProt Q9NSI2) was run?
**A.** Its log2 fold change is 0.028.

**Q.** How did the log2 fold change turn out when FAM160B1 (UniProt Q5W0V3) was run?
**A.** The log2 fold change was -0.011.

**Q.** With EDC3 (UniProt Q96F86) as the target, how does the log2 fold change read?
**A.** Its log2 fold change is -0.021.

**Q.** For DSN1 (UniProt Q9H410), which log2 fold change is on record?
**A.** Its log2 fold change is -0.031.

**Q.** With DNAJB1 (UniProt P25685) as the target, how does the log2 fold change read?
**A.** The log2 fold change was -0.011.

**Q.** EEF2K (UniProt O00418) was tested. Which log2 fold change did it give?
**A.** The log2 fold change was 0.064.

**Q.** How did the log2 fold change turn out when CYB561A3 isoform 2 (UniProt Q8NBI2) was run?
**A.** Its log2 fold change is 0.025.

**Q.** For DNAJB12 (UniProt Q9NXW2), which log2 fold change is on record?
**A.** Its log2 fold change is 0.024.

**Q.** With DYNC1I2 isoform 2 (UniProt Q13409) as the target, how does the log2 fold change read?
**A.** Its log2 fold change is -0.021.

**Q.** With DDB1 (UniProt Q16531) as the target, how does the log2 fold change read?
**A.** The log2 fold change was 0.001.

**Q.** FAM3A (UniProt P98173) was tested. Which log2 fold change did it give?
**A.** Its log2 fold change is 0.065.

**Q.** With EXOSC10 (UniProt Q01780) as the target, how does the log2 fold change read?
**A.** The log2 fold change was -0.073.

**Q.** With ENTPD7 (UniProt Q9NQZ7) as the target, how does the log2 fold change read?
**A.** The log2 fold change was -0.162.

**Q.** How did the log2 fold change turn out when EEF1A1 (UniProt P68104) was run?
**A.** The log2 fold change was 0.007.

**Q.** FAM118B (UniProt Q9BPY3) was tested. Which log2 fold change did it give?
**A.** The log2 fold change was 0.088.

**Q.** Which log2 fold change does the source give for CTSZ (UniProt Q9UBR2) here?
**A.** The log2 fold change was 0.005.

**Q.** Which log2 fold change does the source give for DOCK8 (UniProt Q8NF50) here?
**A.** The log2 fold change was -0.163.

**Q.** How did the log2 fold change turn out when DNAJC24 (UniProt Q6P3W2) was run?
**A.** Its log2 fold change is -0.033.

**Q.** For DHRS3 (UniProt O75911), which log2 fold change is on record?
**A.** The log2 fold change was 0.044.

**Q.** Which log2 fold change does the source give for EIF2AK3 (UniProt Q9NZJ5) here?
**A.** The log2 fold change was 0.183.

**Q.** For ELAC1 (UniProt Q9H777), which log2 fold change is on record?
**A.** Its log2 fold change is -0.056.

**Q.** With EIF4G3 isoform 3 (UniProt O43432) as the target, how does the log2 fold change read?
**A.** Its log2 fold change is -0.019.

**Q.** How did the log2 fold change turn out when DTWD1 (UniProt Q8N5C7) was run?
**A.** Its log2 fold change is 0.007.

**Q.** DOLPP1 (UniProt Q86YN1) was tested. Which log2 fold change did it give?
**A.** The log2 fold change was 0.012.

**Q.** For DNAH11 (UniProt Q96DT5), which log2 fold change is on record?
**A.** The log2 fold change was -0.043.

**Q.** With DYNC1LI2 (UniProt O43237) as the target, how does the log2 fold change read?
**A.** The log2 fold change was 0.028.

**Q.** How did the log2 fold change turn out when DAXX (UniProt Q9UER7) was run?
**A.** The log2 fold change was -0.142.

**Q.** How did the log2 fold change turn out when DENND10 (UniProt Q8TCE6) was run?
**A.** Its log2 fold change is -0.039.

**Q.** With DLD (UniProt P09622) as the target, how does the log2 fold change read?
**A.** Its log2 fold change is 0.008.

**Q.** With CWF19L2 (UniProt Q2TBE0) as the target, how does the log2 fold change read?
**A.** The log2 fold change was -0.034.

**Q.** ELF1 (UniProt P32519) was tested. Which log2 fold change did it give?
**A.** The log2 fold change was 0.013.

**Q.** DYRK1A isoform 2 (UniProt Q13627) was tested. Which log2 fold change did it give?
**A.** Its log2 fold change is -0.264 (active).

**Q.** With EIF4E2 (UniProt O60573) as the target, how does the log2 fold change read?
**A.** Its log2 fold change is -0.026.

**Q.** Which log2 fold change does the source give for FAM241A (UniProt Q8N8J7) here?
**A.** The log2 fold change was 0.042.

**Q.** With CTSH (UniProt P09668) as the target, how does the log2 fold change read?
**A.** The log2 fold change was -0.002.

**Q.** How did the log2 fold change turn out when CYP24A1 (UniProt Q07973) was run?
**A.** Its log2 fold change is -0.075.

**Q.** For CTNNB1 (UniProt P35222), which log2 fold change is on record?
**A.** Its log2 fold change is -0.065.
